Bioassay records (PubChem BioAssay)
Shown are actives, neighbours in structure and some others; about 6% of the full set was active somewhere.
D1 PAM – potentiators of human D1 dopamine receptor; HEK293 TREx D1 cells, calcium flux, dopamine EC20 potentiation; actives 0.036% (n = 360,000); potentiation, % at 10 µM; P21728; in the data active = potentiation above about 30%
D1 agonist – agonists of human D1 dopamine receptor. P21728. HEK293 T-REx D1 cells, calcium flux, agonist mode. activation, % at 2 µM. actives 1% (n = 360,000); in the data active = activation above about 30%
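Agonism was scored from calcium flux recorded over 180 s (1 read/s) after pintool compound addition, following a 10-cycle baseline. Cells were inducible force-coupled HEK293 TREx D1, plated overnight at 30 C and loaded with no-wash calcium dye.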
DRD3 agonist – agonists of human D3 dopamine receptor; AID 652048; D3R DiscoveRx beta-arrestin cells, luminescence, 90 min; actives 0.58% (n = 410,000); max activation, %; P35462; in the data active = max activation above about 30%
Target sequence (P35462 whole entry, looked up): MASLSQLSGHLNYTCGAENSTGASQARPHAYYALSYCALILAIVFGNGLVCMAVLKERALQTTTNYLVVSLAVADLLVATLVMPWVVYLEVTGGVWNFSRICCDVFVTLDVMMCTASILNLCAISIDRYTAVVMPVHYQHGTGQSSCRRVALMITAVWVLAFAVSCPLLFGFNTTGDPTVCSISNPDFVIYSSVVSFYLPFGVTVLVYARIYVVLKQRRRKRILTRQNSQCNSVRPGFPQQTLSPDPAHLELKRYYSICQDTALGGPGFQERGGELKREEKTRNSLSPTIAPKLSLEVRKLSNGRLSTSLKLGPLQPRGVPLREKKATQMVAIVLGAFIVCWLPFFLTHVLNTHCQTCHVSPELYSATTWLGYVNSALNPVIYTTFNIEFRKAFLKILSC
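Agonist mode: compounds and dopamine controls were applied to plated cells for 90 min at 37 degrees C after an overnight attachment at 1500 cells/well. Luminescent read-out followed 30 - 60 minutes at room temperature with DiscoveRx detection reagent.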
D1 antagonist – human D1 dopamine receptor antagonism. P21728. AID 504652. activity change, negative = inhibition, % at 10 µM. HEK293 TREx D1 cells, calcium flux, dopamine EC80; stronger effect = lower value. actives 3.2% (n = 360,000); in the data active = activity change below about -30%
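Kinetic fluorescence of a calcium dye serves as the read-out. D1-expressing Hek293 Trex cells, induced overnight at 30 C, are exposed to compound for 180 s before an EC80 dopamine addition, then read 180 s further.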
DRD3 antagonist – blocks the human D3 dopamine receptor. D3R cells, DiscoveRx beta-arrestin luminescence, antagonist mode; stronger effect = lower value. max response, negative = inhibition, %. actives 2.5% (n = 360,000); in the data active = max response below about -50%; inconclusive = no clear call, values can overlap the other calls
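Cells expressing the human receptor were seeded at 1500 cells/well, incubated overnight at 37 degrees C in 5% CO2, then exposed to library compounds with dopamine controls for 90 minutes at 37 degrees C before luminescent detection.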
Chronic BCR inh – chronic active BCR signaling inhibition. ABC-DLBCL IkBa-CBG/CBR reporter, luminescence ratio, 4 h. Potency, µM (highest dose often 46.1 µM), usual class: inhibitors. actives 0.05% (n = 340,000); active = well fitted inhibition curve with a large enough effect in the signal ratio, with a control signal flat, not every such curve was filed as active; inconclusive = small, poorly fitted or top-dose-only effect, or effect the other way, or a change in a side signal; the % refers to the signal ratio
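TMD8 human ABC-DLBCL cells with doxycycline-inducible IκBα–green luciferase fusion and unfused red luciferase, in 0.5% FBS medium; compounds up to 46 uM, 4 h at 37C. Green/red luminescence ratio, filter-overlap corrected, fitted to concentration-response curves.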
Large screens that a line does not name were inactive.

N#C[C@@H]1C[C@@H]2C[C@@H]2N1C(=O)[C@@H](N)C12CC3CC(CC(O)(C3)C1)C2	none (no result: D1 PAM, D1 agonist, D1 antagonist, DRD3 antagonist, Chronic BCR inh)
Cc1ccc(CNC(=O)CSc2nc3ccccc3nc2Cc2ccc(C)cc2)cc1	none (no result: DRD3 antagonist, Chronic BCR inh)
CCOC(=O)N1CCN(Cc2nc3cc(NC(=O)CC(C)C)ccc3n2C(C)C)CC1	none (no result: DRD3 antagonist, Chronic BCR inh)
COC(=O)Cc1cc(=O)n2[nH]c(C)cc2n1	DRD3 antagonist -52, Chronic BCR inh inconclusive (no result: D1 antagonist)
CC(CN1CCCCC1)OC(=O)/C=C/c1ccccc1 (configuration not stated)	DRD3 antagonist -61.2
CCNc1nc(NCC)nc(-n2nc(C)cc2C)n1	Chronic BCR inh inconclusive
Oc1ccc(N=Nc2cccc(Cl)c2)cc1C=Nc1ccc(N2CCOCC2)cc1	DRD3 antagonist -76, Chronic BCR inh inconclusive
Cc1ccc(C2(O)CCN(CCCC(=O)c3ccc(F)cc3)CC2)cc1	none (no result: D1 PAM, D1 agonist, D1 antagonist, DRD3 antagonist, Chronic BCR inh)
C=C1CSc2nc3ccccc3c(=O)n21	DRD3 antagonist -55 (no result: Chronic BCR inh)
O=C(CN1C(=O)NC2(CCCCCC2)C1=O)c1ccc(F)cc1	D1 antagonist -49
NC1(CO)COC(c2ccccc2)OC1 (configuration not stated)	none (no result: D1 PAM, D1 agonist, D1 antagonist, Chronic BCR inh)
Cc1ccc(NC(=S)NCc2ccc(F)cc2)cc1	none (no result: D1 PAM, D1 agonist, D1 antagonist, Chronic BCR inh)
COc1ccccc1N1CCN(CC(O)COc2ccc(C)c(C)c2)CC1 (configuration not stated)	DRD3 antagonist -101
CCOC(=O)C1CC(=NO)c2ccc(OC)c(OC)c2C1 (configuration not stated)	none (no result: D1 PAM, D1 agonist, D1 antagonist, Chronic BCR inh)
C[N+](C)(C)CCCC(=O)c1ccc2c(c1)OCO2	none
COC(=O)c1ccc(N2CCN(CC(=O)c3ccc(-c4ccccc4)cc3)CC2)c([N+](=O)[O-])c1	D1 antagonist -34
Cc1cccc(C)c1NC(=O)C1(C)CSCC(=O)N1CCCN1CCOCC1 (configuration not stated)	none (no result: D1 PAM, D1 agonist, D1 antagonist, Chronic BCR inh)
O=[N+]([O-])c1ccc(O)c(/C=N/n2cnnc2)c1	DRD3 antagonist -83
CCc1ccccc1Nc1ncnc2c1cnn2-c1ccc(Cl)cc1	Chronic BCR inh inconclusive (no result: DRD3 antagonist)
CCOC(=O)[C@]12CCCC=C1N(Cc1ccccc1)C(=O)[C@H](CC(=O)NCc1cccs1)C2	none (no result: D1 PAM, D1 agonist, D1 antagonist, Chronic BCR inh)
CC1=NNC(=O)/C1=C\c1cn(-c2ccccc2)nc1-c1ccc(F)cc1	D1 antagonist -54, DRD3 antagonist -69, Chronic BCR inh inconclusive
Cc1cc(NC(=O)C(C)(C)C)cc(-c2nc3ncccc3o2)c1O	none (no result: DRD3 antagonist, Chronic BCR inh)
O=S1(=O)c2ccccc2Nc2ccccc21	none
O=[N+]([O-])c1cc(Cl)cc(/C=N/n2cnnc2)c1O	DRD3 antagonist -57
Cc1ccc(S(=O)(=O)Nc2ccccc2C(=O)Nc2nc(-c3ccc(F)cc3)cs2)cc1	D1 antagonist -65
OC(COCc1cccs1)CN1CCCCCC1 (configuration not stated)	none
COc1cccc(/C=C2\SC(N3CCC(C)CC3)=NC2=O)c1OC	none
CCOc1ccccc1C(=O)NC1CCN(CC(=O)Nc2cc(OC)ccc2OC)CC1	D1 antagonist -31
O=C(NCc1cccs1)C1CC(c2ccc(Cl)cc2)=NO1 (configuration not stated)	D1 antagonist -33, Chronic BCR inh inconclusive
CCCc1c(-c2ccc(F)cc2F)ncn1Cc1ccccc1OC	none (no result: D1 PAM, D1 agonist, D1 antagonist, Chronic BCR inh)
Cc1nc(C(F)(F)F)ccc1C(=O)N1CCC1(C)C(=O)NCc1cccs1 (configuration not stated)	DRD3 antagonist -90.7 (no result: D1 PAM, D1 agonist, D1 antagonist, Chronic BCR inh)
CCSc1ccc(-c2nn(-c3ccccc3)cc2/C=C(/C#N)C(=O)NCCCOC)cc1	DRD3 agonist 37
O=S(=O)(c1ccc(OC(F)(F)F)cc1)N1CCC(O)(c2cccc(C(F)(F)F)c2)CC1	D1 agonist 34, Chronic BCR inh inconclusive
Cc1ccc(C23CC4CC(CC(CN)(C4)C2)C3)cc1	D1 agonist 42, Chronic BCR inh inconclusive
Cc1ccc2c(c1)C1CN(C)CCC1N2C(=O)Nc1ccc(Cl)cc1 (configuration not stated)	D1 agonist 36, D1 antagonist -73
CCN(Cc1ccccc1)S(=O)(=O)c1ccc(C(=O)N(CCCN(C)C)c2nc3cc4c(cc3s2)OCCO4)cc1	D1 antagonist -41, DRD3 antagonist inconclusive
CCOC(=O)C1=CCN(S(=O)(=O)c2ccccc2F)C1c1ccc(F)cc1 (configuration not stated)	none (no result: D1 PAM, D1 agonist, D1 antagonist, Chronic BCR inh)
CC(=O)N1CCN(Cc2nc3cc(NS(C)(=O)=O)ccc3n2C)CC1	none
CC(Oc1ccccc1Cl)C(=O)Nc1ccc(S(=O)(=O)N2CCOCC2)cc1 (configuration not stated)	none (no result: D1 PAM, D1 agonist, D1 antagonist, Chronic BCR inh)
O=C(CCN1CCN(c2ccccc2)CC1)c1ccc(Br)cc1	D1 antagonist -30, DRD3 antagonist -60, Chronic BCR inh inconclusive
COc1ccc2oc(C(=O)OCC(=O)NC3(C#N)CCCC3)c(C)c2c1	D1 antagonist -49
CC(C)Oc1cccc(C(=O)NC(=S)Nc2ccccc2)c1	D1 antagonist -35, Chronic BCR inh inconclusive
Clc1ccc(Cl)c(OCCN2CCCC2)c1	DRD3 antagonist -75
CC1=C(C#N)C(c2ccccc2)C2=C(N1)c1ccccc1C2=O (configuration not stated)	none
CN1CCN(C(CNC(=O)Nc2ccc(Cl)cc2)c2ccc(F)cc2)CC1 (configuration not stated)	none
O=C1C=C(Nc2ccc(Cl)cc2Cl)CC(c2ccco2)C1 (configuration not stated)	Chronic BCR inh 13µM
COCCCNC(=O)c1ccc2sc([C@@H]3O[C@H](CO)[C@H](O)[C@H](O)[C@H]3O)nc2c1	none (no result: D1 PAM, D1 agonist, D1 antagonist, Chronic BCR inh)
O=C(NCc1ccccc1Cl)C1CCCN1C(=O)NCc1ccccc1 (configuration not stated)	D1 antagonist -44
CCc1nc(SCC(=O)Nc2ccc3c(c2)OCCO3)c2oc3ccccc3c2n1	D1 antagonist -34
CCC1CN(C(=O)N2CCC(C(=O)NCCC3=CCCCC3)CC2)c2cc(C)ccc2O1 (configuration not stated)	D1 antagonist -31 (no result: DRD3 antagonist, Chronic BCR inh)
O[C@@H](CNC[C@H](O)[C@H]1CCc2cc(F)ccc2O1)[C@@H]1CCc2cc(F)ccc2O1	none (no result: D1 PAM, D1 agonist, D1 antagonist, DRD3 antagonist, Chronic BCR inh)
Cc1ccc2sc(N(CCN(C)C)C(=O)c3ccc4ccccc4c3)nc2c1C	DRD3 antagonist -73
Clc1ccc(CN2CCC(Cc3ccccc3)CC2)cc1	DRD3 antagonist -96, Chronic BCR inh inconclusive
Cc1ccc(C)c(N=Nc2ccc(O)c3ncccc23)c1	D1 antagonist -71, DRD3 antagonist inconclusive
COc1ccc(NC(=O)COC(=O)Cc2ccc(-c3ccccc3)cc2)c(OC)c1	Chronic BCR inh inconclusive
COc1cc(OC)c2c(C)c(Cl)c(=O)oc2c1	D1 antagonist -36
CCCOc1cccc(C2c3c(oc4ccc(F)cc4c3=O)C(=O)N2CCCN2CCOCC2)c1 (configuration not stated)	none (no result: DRD3 antagonist, Chronic BCR inh)
COc1ccc(C)cc1NC(=O)CCN1CCN(c2ccccc2F)CC1	DRD3 agonist 34, D1 antagonist -45, DRD3 antagonist inconclusive
O=[N+]([O-])c1ccc(Cl)c(/C=N/N2CCN(Cc3ccccc3Cl)CC2)c1	DRD3 antagonist -51
